Rows were chosen to be rich in hits. Some 12% of all compounds tested hit in one or more screens of this group.
G9a block: G9a (human) methyltransferase inhibition. Q96KQ7. G9a H3K9 monomethylation, AlphaScreen, 2 h. Potency, µM (top dose mostly 102 µM), usual class: inhibitors. hit rate 8.8% among 350,000. AID 504332; note: nearly all actives have a fitted effect of over 75% in size
Target sequence (Q96KQ7 913-1193 limits assumed): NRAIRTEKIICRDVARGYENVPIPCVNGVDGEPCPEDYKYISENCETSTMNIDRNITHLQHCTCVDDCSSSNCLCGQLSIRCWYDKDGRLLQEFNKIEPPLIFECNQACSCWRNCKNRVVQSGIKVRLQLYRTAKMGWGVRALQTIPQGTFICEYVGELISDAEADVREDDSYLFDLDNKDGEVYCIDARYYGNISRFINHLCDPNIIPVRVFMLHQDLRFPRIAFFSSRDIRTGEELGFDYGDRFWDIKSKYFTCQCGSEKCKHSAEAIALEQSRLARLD
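Quantitative HTS format: methyltransferase activity on a biotin-tagged H3K9 peptide is measured by AlphaScreen, using a rabbit anti-monomethyl-H3K9 antibody with streptavidin donor and anti-IgG acceptor beads. Final levels are 20 nM enzyme, 500 nM peptide, 20 uM SAM; 2 h RT.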
JMJD2A Tudor: JMJD2A Tudor domain (human) inhibition; O75164; AlphaScreen JMJD2A-Tudor / H3K4me3 peptide binding; Potency, µM (highest dose often 114 µM), most hits filed as inhibitors; hit rate 4.4% among 390,000; AID 504339; note: nearly all actives have a fitted effect of over 50% in size
Sfp inh: Sfp phosphopantetheinyl transferase inhibition; Q9F4F7; Biochemical Sfp PPTase activity, qHTS; Potency, µM, actives largely listed as inhibitors; hit rate 3.5% among 310,000; AID 1490;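 note: the enzyme is Sfp with the accession as filed and its product quenches rhodamine fluorescence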
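Fluorescence-quenching assay with 15 nM Sfp, 5 uM rhodamine-CoA and 12.5 uM BHQ-2-labelled ybbR peptide in pH 7.6 Hepes/MgCl2 buffer. Enzyme was pre-incubated with compound for 15 min at room temperature. Rate was taken from the 30-min fluorescence change (525/598 nm).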
HP1b chromo inh: blocks HP1-beta chromodomain binding to methylated histone tails | AID 540317 | AlphaScreen HP1-beta / biotin-H3K9me3 peptide binding | Potency, µM (highest dose often 114 µM), hits mostly inhibitors | hit rate 0.56% among 390,000; note: nearly all actives have a fitted effect of over 70% in size
Target sequence (P83916 whole entry, looked up): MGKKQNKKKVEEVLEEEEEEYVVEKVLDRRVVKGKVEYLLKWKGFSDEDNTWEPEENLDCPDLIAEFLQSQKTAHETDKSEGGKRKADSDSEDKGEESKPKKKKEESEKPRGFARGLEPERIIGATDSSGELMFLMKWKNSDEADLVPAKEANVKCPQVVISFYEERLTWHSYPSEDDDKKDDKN
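AlphaScreen: HP1-beta (50 nM) preformed 30 min with biotin-H3(1-18)K9me3 peptide (50 nM) in PBS pH 7.4, 0.01% Tween-20. Compound added for 30 min at RT, then streptavidin donor/nickel chelate acceptor beads (10 ug/mL) for 30 min.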
BAZ2B block: BAZ2B (human) inhibition. hit rate 4.4% among 360,000. AlphaScreen BAZ2B-H3K14Ac peptide displacement. Q9UIF8. Potency, µM (top dose mostly 114 µM), actives largely listed as inhibitors. AID 504333; note: nearly all actives have a fitted effect of over 60% in size
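Compounds, titrated to a top concentration of 110 uM, were incubated 30 min at room temperature with preformed BAZ2B/acetyl-K14 H3 peptide complex (50 nM each). Proximity signal was measured by AlphaScreen after 20 min with beads.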
Numbers stand for hits; - = inactive; ? = inconclusive; . = no result shown; [ ] = another dose, or the depositor's remark. Calls come from the whole dose curve; as a rule, active = well fitted curve in the direction sought with a large enough effect; inconclusive = small, poorly fitted or top-dose-only effect, or another doubt; inactive = no such curve, though single readings can be large; an effect the other way counts as inactive or inconclusive.

SMILES | G9a block | JMJD2A Tudor | Sfp inh | HP1b chromo inh | BAZ2B block
CN(C)c1ccc(CNC(=O)C2CCN(Cc3cc4ccccc4n3Cc3ccccc3)CC2)cc1 | 11µM | 11µM | . | - | 3.5µM
COc1ccc(N2CCN(C(=O)c3ccccc3F)CC2)c([N+](=O)[O-])c1 | 50.1µM | -[11.4 µM] | - | ? | ?
O=C(NCC1CC1)Nc1cccs1 | ? | - | 45µM | - | -
Cc1nn(C)c(C)c1NC(=S)Nc1ccc(S(=O)(=O)Nc2ncccn2)cc1 | 70.8µM | - | - | - | -
COc1cc2c(cc1OC)C(c1ccc(-c3cc(Cl)ccc3Cl)o1)=NCC2 | ? | ? | ? | - | ?
Cc1ccc(-c2nc(CN3CCCCC3c3cccc(F)c3)c(C)o2)o1 (centres undefined) | 40µM | ? | - | - | -
O=C(O)c1cc(N/N=C/c2cccs2)ccc1Cl | ? | . | - | . | ?
O=C(c1cc2nc(C3CC3)cc(C(F)F)n2n1)N1CCOCC1 | -[12.7 µM] | - | ? | - | -
Cc1ccccc1N=Cc1cc2c(cc1[N+](=O)[O-])OCO2 | 45µM | ? | - | - | ?
O=C(C1CCN(S(=O)(=O)c2cc(Cl)ccc2Cl)CC1)N1CCOCC1 | - | - | - | - | -
COc1ccc(/C=C\c2cc(OC)c(OC)cc2CC[N+](C)(C)C)cc1OC | 12.6µM | - | - | - | -
NC(=S)N/N=C1\CCOc2ccc(F)cc21 | . | - | 89µM | - | -
C=CCSc1nccc(-c2nn(-c3ccc(C)cc3)ccc2=O)n1 | 50.1µM | - | - | - | -
O=C(N/N=C/c1ccc(O)c(O)c1)NC12CC3CC(CC(C3)C1)C2 | -[2.33 µM] | ? | - | - | ?
Oc1[nH]c2ccccc2c1N=Nc1nncc2ccccc12 | 12.6µM | -[11.4 µM] | - | ? | ?
C=CCOc1ccc(C(=O)Nc2ccc3c(c2)n(C)c(=O)n3C)cc1 | - | - | - | - | ?
C=CCc1cc(C)ccc1OCCOCCN1CCN(C)CC1 | 14µM | 7.9µM | 79µM | ? | 50µM
COc1ccc(NC(=S)N(CCCN2CCN(C)CC2)Cc2cccs2)cc1 | - | - | - | - | -
COc1ccc(-c2noc(CSc3nc(-c4ccccc4)cc(=O)[nH]3)n2)cc1 | 39.8µM | - | ? | - | -
O=C(CCN1C(=O)/C(=C/c2ccco2)SC1=S)Nc1ccc(O)cc1C(=O)O | 28µM | 28µM | - | 18µM | 50µM
Cc1ccc(NC(=O)CC2NCCN(Cc3ccccc3)C2=O)cc1 (centres undefined) | - | - | - | - | -
COc1ccc(NC(=O)CSc2nnc3c4c(nc(-c5ccccc5)n23)CC(C)(C)OC4)cc1 | - | - | - | - | -
CCCc1ccc(C2C3=C(CC(C)(C)CC3=O)NC3=C2C(=O)c2ccccc23)cc1 (centres undefined) | 35.5µM | ? | - | - | 25.1µM
CCCN(CC1CC1)C(=O)COC(=O)c1[nH]c(C)c(C(=O)OCC)c1C | ? | - | - | - | -
O=c1[nH]cccc1-c1nc2cc(Cl)ccc2n1Cc1ccccc1 | 71µM | - | - | - | -
SMILES | G9a block | JMJD2A Tudor | Sfp inh | HP1b chromo inh | BAZ2B block
COC(=O)c1[nH]c2cc(OC)ccc2c1NC(=O)CCN1CCCCC1 | -[12.7 µM] | - | - | - | -
Clc1ccc(Cl)c(OCCN2CCCC2)c1 | 50µM | 32µM | - | ? | ?
Cc1ccc(OCCC(=O)NNC(=O)c2ccccc2F)cc1 | -[2.33 µM] | - | . | - | -
S=c1[nH]nc(COc2ccccc2)n1/N=C/c1ccccc1Cl | 2.2µM | 56µM | ? | - | -
Cc1ccc(C(=O)OCC(=O)NCc2cccs2)cc1C | - | - | - | - | -
CCOC(=O)c1sc2nc(CN3CCCCC3)nc(Cl)c2c1C | 50µM | - | - | - | -
O=C(CSc1ccc(Br)cc1)NCC1CCCO1 (centres undefined) | 40µM | - | - | - | -
CCOC(=O)c1[nH]c(C)c(C(=O)NCCCOC(C)C)c1C | - | - | - | - | -
COc1cc(-n2ccnc2SC)c(Cl)cc1Cl | - | -[11.4 µM] | - | 22µM | 13µM
Clc1ccc(C2=NNC(=NCc3ccccc3)SC2)cc1 | - | ? | ? | - | ?
COc1ccc(CCN2CC(C(=O)NCCc3cccc(F)c3)CCC2=O)cc1 (centres undefined) | -[12.7 µM] | - | - | - | -
Cc1ccc(NC(=S)Nc2cccc3ccccc23)cc1F | . | - | ? | - | -
COc1ccc(-c2nc3ccc(NS(C)(=O)=O)cc3o2)cc1 | - | - | . | - | -
CC(C)NC(=O)N1CCC(c2nc3ccccc3s2)CC1 | - | - | - | - | -
CC(C)(C)c1ccc(OC(=O)c2ccc3nsnc3c2)cc1 | -[12.7 µM] | - | - | - | -
CC(Nc1nc2ncn(Cc3ccccc3)c2c(=O)[nH]1)C(=O)O (centres undefined) | - | - | - | - | -
C=CCn1c(N)cc(=O)nc1SCC(=O)Nc1ccc(C)cc1 | ? | - | - | - | -
Fc1ccc(N2CCN(c3ncnc4onc(-c5ccc(Cl)cc5)c34)CC2)cc1 | - | - | . | - | -
COc1ccc(C2C(C#N)=C(N)N(c3sc4c(c3C#N)CCCC4)C3=C2C(=O)CC(C)(C)C3)cc1 (centres undefined) | -[2.33 µM] | ? | - | - | -
Nc1ccc(S(N)(=O)=O)cc1 | -[21.5 µM] | - | - | - | .
CC(=O)c1cccc(Oc2cc(NN3CCCCC3)c([N+](=O)[O-])cc2[N+](=O)[O-])c1 | 50µM | ? | - | - | ?
O=C(C1=C[C@@H](c2csc3ccccc23)C[C@@H](OCCCCO)O1)N1CCN(Cc2ccc3c(c2)OCO3)CC1 | ? | ? | - | - | ?
Cc1cc(C)nc(SCC(=O)O)n1 | - | - | - | - | -
COc1ccc(-n2c(=O)c3c4c(sc3n3c(=S)[nH]nc23)COC(C(C)C)C4)cc1 (centres undefined) | 8.9µM | ? | - | - | -
Oc1ccc(N=Nc2ccc3c(c2)OCCO3)c2ncccc12 | 11µM | ? | - | - | ?
SMILES | G9a block | JMJD2A Tudor | Sfp inh | HP1b chromo inh | BAZ2B block
CC1CCCN(c2ccc(C(=O)Nc3cccnc3)cc2[N+](=O)[O-])C1 (centres undefined) | 50µM | - | - | - | ?
COC(=O)[C@@]1(Cc2ccc(F)cc2)[C@H]2c3cc(C(=O)N4CCCC4)n(Cc4cccc5ccccc45)c3C[C@H]2CN1C(=O)c1ccccc1 | . | . | - | . | .
CCN(CC)S(=O)(=O)c1cc(C(=O)OCC(=O)Nc2c(F)cccc2F)ccc1F | - | - | - | - | -
COc1ccc(C(=O)Nc2nc3n(n2)C(c2ccc(Cl)cc2)C=C(c2ccccc2)N3)cc1OC (centres undefined) | ? | 56µM | . | - | 28µM
Cn1c(=O)c2c(nc(N3CCN(c4ccccn4)CC3)n2Cc2ccc(Cl)cc2Cl)n(C)c1=O | ? | - | - | - | -
Cc1ccc(-n2c(Cc3cccc4ccccc34)n[nH]c2=S)c(C)c1 | ? | - | - | - | -
COc1ccc(-c2ccccc2)cc1NCc1ccccc1C | ? | ? | - | - | 50µM
Cc1cccc(N2CCN(c3ccc(NC(=O)c4ccccc4)cc3C(=O)O)CC2C)c1 (centres undefined) | ? | 89.1µM | . | - | 79.4µM
O=Cc1ccc(O)c2ncccc12 | ? | 2.82µM | - | - | 1.26µM
COc1cc(O)cc(/C=C/c2ccccc2)c1 | -[2.33 µM] | - | - | - | .
CN1C(=O)C2C(c3ccc(N(C)C)cc3)NN(Cc3ccccc3)C2C1=O (centres undefined) | ? | ? | - | ? | 39.8µM
